Measured values from PubChem BioAssay AID2158 (National Center for Advancing Translational Sciences (NCATS), 2009).
Where “and” joins values, the source holds several entries; their conditions need not be identical. Equal entries are not always repeated. Inconclusive results are not listed. Values without a mark were called inactive. Calls of active or inactive are those of the source. Calls come from the whole dose curve; as a rule, active = well fitted inhibition curve with a large enough effect; inconclusive = small, poorly fitted or top-dose-only effect; inactive = no such curve, though single readings can be large or run the other way.
Note: nearly all actives have a fitted effect of over 40% in size.
Potency is the fitted concentration of half-maximal effect.
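Throughout, for activity change, negative = inhibition: plate controls were uninhibited enzyme control for no effect and buffer wells lacking enzyme for full effect.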

What follows are compounds tested against Cruzipain (Trypanosoma cruzi) (UniProt P25779) (assay: Confirmation qHTS Assay for Inhibitors of Cruzain). Details: purified cruzain, Z-FR-AMC fluorescence, 0.01% Triton.
Sequence of Cruzipain (Trypanosoma cruzi) (P25779 123-467 limits assumed): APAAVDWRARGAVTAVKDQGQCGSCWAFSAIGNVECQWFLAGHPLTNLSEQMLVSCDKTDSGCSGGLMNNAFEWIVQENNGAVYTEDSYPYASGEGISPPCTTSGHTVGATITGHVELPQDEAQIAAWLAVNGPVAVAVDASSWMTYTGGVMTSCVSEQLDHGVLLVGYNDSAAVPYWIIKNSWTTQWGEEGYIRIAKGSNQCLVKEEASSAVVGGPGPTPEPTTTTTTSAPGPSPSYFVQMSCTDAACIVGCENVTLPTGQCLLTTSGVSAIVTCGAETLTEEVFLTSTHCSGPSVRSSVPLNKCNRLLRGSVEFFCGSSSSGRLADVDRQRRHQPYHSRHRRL
Summary of the method: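 Reaction progress from the 60 s rise in AMC fluorescence (ex 360, em 450 nm) after adding 2 uM Z-FR-AMC. Before this, 1.5 nM cruzain sat 15 min at room temperature with compound in pH 5.5 acetate buffer with 5 mM DTT and 0.01% Triton X-100.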
For `CCNc1nc(C#N)nc(N2CCOCC2)n1`, the Potency was 10 µM (active).
`O=C(CNC(=O)Cc1ccccc1)NCC(=O)OCC(=O)c1cccc2ccccc12` gave an activity change, negative = inhibition of -13%.
`Cc1ccc(C(=O)COC(=O)CNC(=O)COc2ccccc2C)cc1C` was tested, and the Potency was 14.1 µM (active).
With `O=C(CNC(=O)c1ccncc1)OC(C(=O)Nc1cc(C(F)(F)F)ccc1Cl)c1ccccc1` (stereo not drawn) the Potency was 25.1 µM (active).
`O=C(NCCc1nc2ccccc2n1Cc1ccccc1F)c1ccc(F)cc1` was tested, and the Potency was 1.58 µM (active).
Compound `O=C(Nc1cc(C(F)(F)F)ccc1Cl)C(O)Cc1ccccc1` (stereo not drawn) has an activity change, negative = inhibition of -18.4%.
With `O=C(CNC(=O)c1ccc2n[nH]nc2c1)OC(C(=O)Nc1cc(C(F)(F)F)ccc1Cl)c1ccccc1` (stereo not drawn) the Potency was 14.1 µM (active).
With `CCn1cnc2c(Nc3ccc(Cc4cccnc4)cc3)nc(C#N)nc21` the Potency was 14.1 µM (active).
In the case of `O=C(COC(=O)CNC(=O)c1ccccc1Cl)Nc1cc(C(F)(F)F)ccc1Cl`, the Potency is reported as 3.55 µM (active).
With `N#Cc1nc(Nc2cccc3ccccc23)nc(NC2CCCC2)n1` the Potency was 2.82 µM (active).
`CCc1ccc(OCCCn2c(CCNC(=O)C3CCCCC3)nc3ccccc32)cc1` was tested, and the Potency was 1.41 µM (active).
With `Cc1ccc2[nH]c(=O)c(CN(CCCO)Cc3nnnn3Cc3ccccc3)cc2c1` the activity change, negative = inhibition was -13%.
Work on `Clc1ccc(-c2nn3c(-c4cc(-c5ccccc5)n[nH]4)nnc3s2)cc1` yielded an activity change, negative = inhibition of -13.4%.
In the case of `O=C(CNC(=O)c1ccccc1)OC(C(=O)Nc1ccc2c(c1)OCO2)c1ccccc1` (stereo not drawn), the Potency is reported as 8.91 µM (active).
For `CC/C=C1/N=C2C(=O)N(C)C(=O)N=C2N(C)N1`, the Potency was 0.631 µM (active).
In the case of `CCNC(=O)c1ccc2nc(-c3ccccc3)c(-c3ccccc3)nc2c1`, the activity change, negative = inhibition is reported as -14.3%.
With `CNC(=O)c1ccc2nc(-c3ccco3)c(-c3ccco3)nc2c1` the Potency was 7.08 µM (active).
`CCCNC(=O)Cn1c(SCc2ccccc2C)nc2ccncc21` was tested, and the activity change, negative = inhibition was -2.3%.
`CC(C)CC(=O)OC1C(N2CCOCC2)c2c(ccc(/C=C/C(=O)N3CCOCC3)c2O)OC1(C)C` (stereo not drawn) showed an activity change, negative = inhibition of -26%.
For `O=C(CNC(=O)C1CCCCC1)OCC(=O)c1cccc(Cl)c1`, the Potency was 2.82 µM (active).
With `CCOC(=O)CNc1nc(C#N)nc(N2CCOCC2)n1` the Potency was 4.47 µM (active) and 6.31 µM (active).
`Cc1ccc2[nH]c(=O)c(CN(Cc3ccccc3)Cc3nnnn3Cc3ccco3)cc2c1` gave an activity change, negative = inhibition of -19.4%.
With `COc1ccc(/C=C/C(=O)Nc2ccc(-n3nncc3-c3ccccc3)cc2)cc1OC` the Potency was 14.1 µM (active).
`O=C(NC(=S)Nc1nc(-c2cccc3ccccc23)cs1)c1cc2ccccc2o1` gave an activity change, negative = inhibition of -1.65%.
With `NC(=S)N/N=C/c1ccc(-c2ccc(Cl)c(Cl)c2)o1` the Potency was 2 µM (active).
In the case of `COc1ccc(NC(=O)C(OC(=O)CNC(=O)c2ccccc2)c2ccccc2)cc1F` (stereo not drawn), the Potency is reported as 11.2 µM (active).
In the case of `COc1ccc2[nH]c(=O)c(CN(Cc3nnnn3Cc3ccco3)C3CCCCC3)cc2c1`, the Potency is reported as 14.1 µM (active).
`CC1(C)Cc2c(C#N)c(N3CCN(C(=O)c4ccccc4)CC3)nc(-c3ccco3)c2CS1` was tested, and the Potency was 15.8 µM (active).
`Cc1ccc(S(=O)(=O)NC(N)=NCCC[C@@H](NC(=O)CNC(=O)c2ccccc2)C(=O)Nc2cc(C(F)(F)F)ccc2Cl)cc1` gave an activity change, negative = inhibition of -20%.
`CN(C)c1ccc(-c2nn3c(-c4cc(-c5ccccc5)n[nH]4)nnc3s2)cc1` showed an activity change, negative = inhibition of -5.13%.
With `O=C(CNC(=O)c1ccccc1)N[C@@H](C(=O)Nc1cc(C(F)(F)F)ccc1Cl)c1ccccc1` the activity change, negative = inhibition was -6.12% and -5.77%.
In the case of `CC(C)(C)OC(=O)Cc1nnc(-c2cc3ccccc3[nH]2)o1`, the activity change, negative = inhibition is reported as 0.423%.
For `O=C(CNC(=O)C1CCCCC1)OCC(=O)c1ccc(-c2ccccc2)cc1`, the Potency was 1.58 µM (active).
With `O=C(NCCc1nc2ccccc2n1CCOc1ccc(Cl)cc1)C1CCCCC1` the Potency was 0.158 µM (active).
For `FC(F)Sc1ccc(N=C2NN=C(c3ccc4c(c3)OCCO4)CS2)cc1`, the activity change, negative = inhibition was -6.33%.
For `COc1ccc(NC(=O)C(OC(=O)CNC(=O)c2ccccc2)c2ccccc2)cc1Cl` (stereo not drawn), the Potency was 12.6 µM (active).
`CCN(CC)c1nc(C#N)nc(N2CCOCC2)n1` was tested, and the Potency was 8.91 µM (active).
`O=C(O)c1c(Sc2ccccc2)c2cc(Cl)ccc2n1Cc1ccc(Cl)cc1` was tested, and the Potency was 8.91 µM (active).
